Measurements from PubChem BioAssay AID1159580 (chemical genetic matrix, 2015).
Screen size: about 5,500 compounds; about 2,000 (36%) were called active. Not shown: some 18% with an inconclusive outcome. Cut-off read from the data, not from the text of the source: active = normalized growth mostly below about 0.91 (no sharp cut-off); inconclusive = no clear call, values can overlap the other calls; inactive = mostly above about 0.92. The list shows a part of the results.

Assay: chemical genetic growth profiling, strain panel (AID 1159580);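 note: tested at 20 µM; growth read once vehicle control cultures reached saturation at 30 °C; 1 = growth at the plate median or of vehicle wells; lower values mean less growth of the strain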
Details: S. cerevisiae deletion strains, growth OD

Measured: normalized growth

COc1ccccc1N1CCN(CCN2C(=O)CC3(CCCC3)CC2=O)CC1
inactive: locus YER002W, strain NOP16, stronger effect = lower value 0.998 | locus YMR263W, strain SAP30, stronger effect = lower value 1 | locus YMR307W, strain GAS1, stronger effect = lower value 0.989 | locus YNL128W, strain TEP1, stronger effect = lower value 0.988 | locus YNL175C, strain NOP13, stronger effect = lower value 0.991 | locus YNL197C, strain WHI3, stronger effect = lower value 0.999 | locus YNL224C, strain SQS1, stronger effect = lower value 1 | locus YOR083W, strain WHI5 (second series), stronger effect = lower value 0.999 | locus YPL055C, strain LGE1, stronger effect = lower value 1 | locus YPL241C, strain CIN2, stronger effect = lower value 1.01
